# Vaccinia Venus – vaccinia inhibition (Venus reporter) | Vaccinia virus Venus reporter expression, fluorescence | Potency, µM (highest dose often 36.5 µM), without a hit: top-dose activity change, negative = inhibition, hits mostly inhibitors | 330,000 tested, 0.46% active; calls by dose curve; tested in A549 cells; also: potency is read from the fitted curve at half-maximal effect; nearly all actives have a fitted effect of over 30% in size
# FMDV antiviral – blocks foot and mouth disease virus | AID 1159524 | 410,000 tested, 1.2% active | FMDV antiviral cell-based qHTS | Potency, µM (series often up to 57.9 µM), inactives show at the top dose activity change, negative = inhibition, most hits filed as inhibitors; calls by dose curve; tested in HEK293T cells; also: read-out not given here; potency is read from the fitted curve at half-maximal effect; nearly all actives have a fitted effect of over 45% in size
# HCMV inh – blocks human cytomegalovirus replication; HFF cells, HCMV-luciferase reporter, 72 h; hits give low values; activity change, negative = inhibition, % at 57.5 µM; 410,000 tested, 4.5% active; AID 1259415; in the data active = activity change below about -60%; inconclusive = no clear call, values can overlap the other calls; inactive = above about -39%
#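 Inhibition of viral replication was scored as loss of reporter luminescence in HFFs infected with HCMV-luciferase (MOI 1 PFU/cell) for 72 h; compounds tested at 2 doses, normalized to buffer and Salinomycin controls.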
# VACV mCherry inh – vaccinia inhibition (mCherry reporter); Potency, µM (highest dose often 36.5 µM), inactives show top-dose activity change, negative = inhibition, hits mostly inhibitors; 310,000 tested, 0.63% active; Vaccinia virus mCherry reporter infection, fluorescence; AID 720579; calls by dose curve; tested in A549 cells; also: potency is read from the fitted curve at half-maximal effect; nearly all actives have a fitted effect of over 35% in size
# HCV inhibitor – blocks hepatitis C virus; Huh7.5.1 HCVcc-Cre infection, luciferase reporter, 44 h; Potency, µM (titrated, usually from 41.8 µM), for the others: at the highest dose activity change, negative = inhibition, actives largely listed as inhibitors; 340,000 tested, 3.4% active; active = well fitted inhibition curve with a large enough effect; inconclusive = small, poorly fitted or top-dose-only effect, or another doubt; inactive = no such curve, though single readings can be large or run the other way; also: potency is read from the fitted curve at half-maximal effect
#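 Compounds are dispensed onto cells plated 4 h earlier at 1,000 per well, with HCVcc-Cre virus (about 0.5 moi) added next. Following 44 h of culture, luminescent signal is measured for 15 sec after 15 min with substrate at room temperature.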
# * hit, by the source's call; i = inactive; ? = inconclusive; · = no result shown; [ ] = dose if it differs, or a comment. A selection: hits, their analogues and other compounds. The true share with any hit is near 7.3%. % is scaled to controls: 0 for no effect and ±100 for the full control effect.
SMILES,Vaccinia Venus,FMDV antiviral,HCMV inh,VACV mCherry inh,HCV inhibitor
CCCCNC(=O)c1cccc2c(=O)c(C)c(-c3ccccc3)oc12,-18%,0%,-68*,i,?
COc1ccc(OC)c(C2=Nn3c(nnc3-c3ccco3)SC2)c1,·,-19%,51,·,?
O=C(C(Br)=Cc1ccccc1)c1ccccc1,?,25µM*,-83*,?,?
COc1ccc(CNCCC(c2ccc3c(c2)OCO3)c2ccccc2OC)cc1 (stereo unspecified),?,-31%,-106*,?,·
CSc1cccc(NC(=O)CN2C(=O)COc3ccc(S(=O)(=O)N4CCC(C)CC4)cc32)c1,-2%,-17%,13,-1%,·
CC1CC(Nc2ccccc2)c2ccccc2N1C(=O)c1ccccc1F (stereo unspecified),·,?,-67*,·,2%
COc1ccc(OC)c(-c2nnc3n(Cc4ccc(C)cc4)c(=O)c4ccccc4n23)c1,5%,?,-31,-13%,·
O=C(/C=C/c1ccc2c(c1)OCO2)c1c(O)n(CCC2=CCCCC2)c(=O)[nH]c1=O,-8%,?,-12,i,14%
O=C(O)COc1ccccc1C(Nc1ccccn1)c1cc(Cl)c2cccnc2c1O (stereo unspecified),-8%,-18%,-26,i,-1%
CN(C)c1ccc(CNC(=O)c2cccn2-c2nnc(N3CCCCC3)s2)cc1,-5%,-8%,2,-18%,·
Cc1cc(C)n(C(C[N+](=O)[O-])c2ccc(Cl)cc2)n1 (stereo unspecified),-6%,?,-105*,-20%,17%
CCn1cc(C(=O)N(C)c2cc(C)ccc2C)c2cc(OC)c(OC)cc2c1=O,5%,-19%,-12,2%,·
COC(=O)c1sc(N)c(C(=O)OC)c1COC(=O)C1CC(=O)N(Cc2ccco2)C1 (stereo unspecified),-10%,-23%,63,-17%,?
CN(C)c1ccc(Cc2cc3c(O)ccc(O)c3cc(Cc3ccc(N(C)C)cc3)c2=O)cc1,7%,-20%,-11,-7%,11µM*
CCOC(=O)N/N=C1\CC(C)CC(C)(C)C1 (stereo unspecified),-4%,-1%,-4,i,25%
C/C(=N\N=C1\NC(=O)C(Cc2ccccc2)S1)c1ccccc1 (stereo unspecified),·,3%,22,·,-17%
Cn1c(CS(=O)Cc2c(Cl)cccc2Cl)nnc1SCc1c(Cl)cccc1Cl (stereo unspecified),·,-4%,-13,·,-22%
COc1ccccc1-c1nnc(C2CCN(S(=O)(=O)c3ccccc3)CC2)o1,-11%,3%,-12,-14%,·
O=C(c1nc[nH]c1C(=O)N1CCN(c2ccccc2)CC1)N1CCN(c2ccccc2)CC1,-15%,-24%,0,-10%,3.5µM*
Cc1ccccc1OCC(=O)N(Cc1ccc(N(C)C)cc1)CC1CCCO1 (stereo unspecified),-14%,4%,-63*,-15%,·
CCOC(=O)C1=C(CSc2nc3c(cc2C#N)CN(C)CC3)OC(N)=C(C#N)C1c1ccc(Cl)cc1 (stereo unspecified),-1%,0%,-1,·,13µM*
CSc1nc(C)cc(OCC(=O)N/N=C/c2ccccc2O)n1,?,?,?,11µM*,6.3µM*
COc1ccc(/C=C/c2nc3ccccc3n2C)cc1,?,1.8µM*,-85*,?,?
O=C(c1cnc(N2CCCCC2)c2ccccc12)N1CCN(c2cccc(Cl)c2)CC1,-28%,-25%,36,-20%,·
COc1ccc2nc(NC(=O)c3ccccc3C(=O)O)sc2c1,·,3%,45,·,7%
SMILES,Vaccinia Venus,FMDV antiviral,HCMV inh,VACV mCherry inh,HCV inhibitor
O=C1CC(=C(c2ccccc2)c2ccccc2)C(=O)N1CCCCN1CCN(c2ccccc2)CC1,?,-24%,0,·,1µM*
COc1ccc(NC(=O)/C(C#N)=C/c2ccc(Sc3nncn3C)c([N+](=O)[O-])c2)cc1,-26%,32µM*,28,-17%,13%
CCCOc1cccc(C2c3c(-c4ccccc4O)n[nH]c3C(=O)N2Cc2ccco2)c1 (stereo unspecified),-13%[7.34 µM],-20%,-72*,-16%[7.34 µM],·
COc1ccc(-c2c(C)nn3c(-c4ccccc4)cc(C)nc23)cc1,-3%,-29%,14,10%,11µM*
Oc1ccc2ccccc2c1CN1CCN(c2ccccc2)CC1,·,-13%,34,·,10%
O=C(Nc1ccc2c(c1)OCO2)c1ccc(Cl)cc1Cl,-19%,-8%,108,-14%,-22%
CC(C)n1c(SCC(=O)Nc2nc3ccccc3s2)nc2c1c(=O)n(C)c(=O)n2C,-12%,22µM*,67,-23%,?
COc1ccc(C(=O)NC(=S)NNC(=O)c2cnccn2)cc1,-14%,8%,-85*,-15%,?
O=C(c1sccc1Br)N1CCN(Cc2ccc3c(c2)OCO3)CC1,-15%,-27%,-63*,-17%,?
COc1cccc(Cn2c(=O)c(CCc3ccccc3)nc3cnc(OC)nc32)c1,·,-13%,·,·,·
CO/N=C/c1ccc(N2CCN(C(=O)c3ccc(F)cc3)CC2)c([N+](=O)[O-])c1,·,20µM*,-29,·,14µM*
CNc1nc2cnc(Nc3ccc(C(F)(F)F)cc3)cc2n1-c1cc(OC)c(OC)c(OC)c1,·,·,-14,·,·
O=C(CNC(=O)c1ccccc1F)OCC(=O)N1CCCCC1,-1%,-16%,-62*,-8%,9%
O=C(CCS(=O)(=O)c1nc(-c2cccs2)cc(C(F)(F)F)n1)Nc1ccc(OC(F)(F)F)cc1,2%,-19%,38,-12%,·
O=C(Nc1ccccc1C(=O)OCc1cc(=O)n2c3c(sc2n1)CCCC3)c1ccccc1,-11%,-25%,-83*,i,·
COc1cc(NC(=O)c2nnn(CC(=O)Nc3cc(C)ccc3C)c2N)cc(OC)c1,-3%,0%,-70*,i,·
CCc1ccc(NC(=O)Cn2c(=O)n(Cc3nc(C)no3)c(=O)c3cc4c(cc32)OCO4)cc1,-9%,-20%,39,i,·
N#Cc1ccc(CSc2nc3c(c(=O)[nH]2)CCCC3)cc1,0%,-22%,9,-8%,·
NC(=S)N/N=C1\CCOc2ccc(Cl)cc21,·,-18%,-104*,·,?
Cc1ccc2nc(-c3ccsc3)c(Nc3ccc(Cl)cc3)n2c1,-11%,-4%,5,-10%,·
O=C(NCc1cccc(Br)c1)c1ccc(-n2cnc3cccnc32)cc1,-10%,-1%,?,-15%,·
CCCC(=O)Nc1cc(-c2nc3cccnc3s2)ccc1C,-7%,7%,48,-15%,·

# Screens as filed in PubChem BioAssay.
